“And” between values parts separate entries of the source, which are not always exact repeats. Equal values may be shown once. Results filed as inconclusive are left out. Values without a mark were called inactive. The source made the active and inactive calls. Calls come from the whole dose curve; as a rule, active = well fitted activation curve with a large enough effect; inconclusive = small, poorly fitted or top-dose-only effect; inactive = no such curve, though single readings can be large or run the other way. Square brackets hold non-standard residues; d marks the D form. Peptide text beside a SMILES is read from it. Hyp = O=C(O)[CH]1C[CH](O)CN1; Phe(ol) = N[CH](CO)Cc1ccccc1; Iva = CC[C](C)(N)C(=O)O; Aib = CC(C)(N)C(=O)O

In PubChem BioAssay (NCATS) one finds activation and Potency data, which are given here for 40 compounds.
Potency is the fitted concentration of half-maximal effect.

Chain of Cellular tumor antigen p53 (Homo sapiens) (P04637 whole entry, looked up): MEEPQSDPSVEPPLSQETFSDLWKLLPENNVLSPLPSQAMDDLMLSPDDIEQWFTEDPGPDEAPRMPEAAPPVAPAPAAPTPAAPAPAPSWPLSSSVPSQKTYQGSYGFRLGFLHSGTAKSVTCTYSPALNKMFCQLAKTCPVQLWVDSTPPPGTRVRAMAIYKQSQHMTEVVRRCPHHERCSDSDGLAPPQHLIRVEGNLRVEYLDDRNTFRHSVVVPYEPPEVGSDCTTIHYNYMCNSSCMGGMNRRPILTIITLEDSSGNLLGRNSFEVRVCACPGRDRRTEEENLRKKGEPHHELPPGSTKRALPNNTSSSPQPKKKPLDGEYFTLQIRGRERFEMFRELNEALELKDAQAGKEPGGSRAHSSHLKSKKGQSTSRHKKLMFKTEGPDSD

This assay has as its target Cellular tumor antigen p53 (Homo sapiens) (UniProt P04637). Kind of assay: Primary qHTS for small molecule compounds that upregulate eGFP-tagged delta133p53alpha (in N-terminal) cells. (AID 2060322).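 For activation: series mostly up to about 56 µM; 0% = DMSO vehicle and 100% = reference activator.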 Note: nearly all actives have a fitted effect of over 75% in size. The conditions noted are these: NCI-H358 eGFP-delta133p53alpha fluorescence, 24 h; activation: stronger effect = higher value. In outline:
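NCI-H358 cells pre-induced 24 h with 10 ng/ml doxycycline to express N-terminal eGFP-delta133p53alpha, then dosed 24 h at 37C without doxycycline; fixed, Hoechst-stained, GFP intensity by laser scanning cytometry, normalized to DMSO (0%) and 57.5 uM 5-azacytidine (100%).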
On the technique in general: Quantitative high-throughput screening tests each substance at several concentrations.
Turning to `Cc1cc(C(=O)N2Cc3cnn(C)c3Nc3ccccc32)ccc1CNC(=O)N1CCN(Cc2cc(O)cc(O)c2)CC1`, the activation was -7.16%. On the same count and under the same terms, the same measure for `CCC1CC2C(C)=CC3CCCCC3C2(C)C2(OC(=O)C(C)(O)OC2=O)O1` (stereo not given): -16%.

With `CC(C)(C)NC(=O)[C@@H]1CN(Cc2cccnc2)CCN1C[C@@H](O)C[C@@H](Cc1ccccc1)C(=O)N[C@H]1c2ccccc2C[C@H]1O`, the activation was -2.82% and 2.86%. Same read-out and setting: the same measure for `Cc1ccccc1C(=O)Nc1ccc(C(=O)N2CCC[C@@H](O)c3cc(Cl)ccc32)c(C)c1`: 0%; for `COc1ccc2c(c1)C(C(=O)N(Cc1ccc(N(C)C)cc1)c1ccc(C(C)C)cc1)CCC2` (stereo not given): 1%.

With `CC1OC(OC2C(O)C(OC3CCC4(C)C(CCC5(C)C4CC=C4C6CC(C)(COC7OC(CO)C(O)C(O)C7O)CC(O)C6(C)CCC45C)C3(C)C)OC(C(=O)O)C2O)C(O)C(O)C1OC1OCC(O)C(O)C1O` (stereo not given), the activation is -4.46%.

On to `CC1=C2C(=O)C=C(CO)C2C2OC(=O)C(CS(=O)(=O)O)C2C(OC(=O)Cc2ccc(O)cc2)C1` (stereo not given), for which the activation is -22.1%.

As for `CCOc1nc2cccc(C(=O)O)c2n1Cc1ccc(-c2ccccc2-c2nn[nH]n2)cc1`, the activation is -1.69% and 19.6%. The same measure, in the same setting: the same measure for `CCCCCOC(=O)Nc1nc(=O)n(C2O[C@H](C)[C@@H](O)[C@H]2O)cc1F` (stereo not given in full): -11.7%; for `COC(=O)C1=COC(OC2OC(CO)C(O)C(O)C2O)C2C(C)C(OC(C)=O)C(OC(=O)c3ccccc3)C12` (stereo not given): -6.87%. The same measure, in the same setting: with `CCCCS(=O)(=O)N[C@@H](Cc1ccc(OCCCCC2CCNCC2)cc1)C(=O)O` the figure was -22% and 10.3%. The same measure, in the same setting: with `CCC(C)(NC(=O)C(CCC(N)=O)NC(=O)C1CC(O)CN1C(=O)C(C)(C)NC(=O)C(C)(C)NC(=O)C(CC(C)C)NC(=O)CNC(=O)C(NC(=O)C(C)(C)NC(=O)C(C)(C)NC(=O)C(C)(C)NC(=O)C(Cc1ccccc1)NC(C)=O)C(C)C)C(=O)N1CC(O)CC1C(=O)NC(C)(C)C(=O)NC(CO)Cc1ccccc1` (stereo not given) (Ac-F[Aib][Aib][Aib]VGL[Aib][Aib][Hyp]Q[Iva][Hyp][Aib][Phe(ol)]; configuration not given here) the figure was 23.7%; with `CC1C=CC2CCCCC2C1CCC1CC(O)CC(=O)O1` (stereo not given), -0.893%; with `CC(=O)O[C@@H]1[C@@H](O)[C@H](C)O[C@@H](O[C@H]2[C@@H]3C=CO[C@@H](O[C@@H]4O[C@H](CO)[C@@H](O)[C@H](O)[C@H]4O)[C@@H]3[C@@]3(CO)O[C@@H]23)[C@@H]1OC(=O)/C=C/c1ccccc1`, 4.58%. Turning to `Cc1cc(C)c(NC(=O)N(Cc2ccc3c(c2)Cc2ccccc2-3)C2CCCCCC2)c(C)c1`, the activation was 15.3%. For the compound `CCN1CCN(Cc2ccc(NC(=O)c3ccc(C)c(Oc4ccnc5[nH]ccc45)c3)cc2C(F)(F)F)CC1`, the Potency was 14.8 µM (active). Turning to `CC1(C)CCC2(C(=O)OC3OCC(O)C(O)C3O)CCC3(C)C(=CCC4C5(C)CC(O)C(OC6OC(COC7OCC(O)C(O)C7O)C(O)C(O)C6O)C(C)(C)C5CCC43C)C2C1` (stereo not given), the activation is 4.46%.

Consider `CC1(C)CC[C@@]2(C(=O)O[C@@H]3O[C@H](CO)[C@@H](O)[C@H](O)[C@H]3O)C(C1)C1=CCC3[C@@]4(C)CC[C@@H](O[C@@H]5O[C@H](C(=O)O)[C@@H](O[C@@H]6OC[C@@H](O)[C@H](O)[C@H]6O)[C@H](O[C@@H]6OC[C@](O)(CO)[C@H]6O)[C@H]5O)C(C)(C)C4CC[C@@]3(C)[C@]1(C)C[C@H]2O` (stereo not given in full), for which the activation was -19.8%. Turning to `NC(=O)[C@H]1CCCCc2c1[nH]c1ccc(Cl)cc21`, the activation was 15%. As to `C=C1CC[C@@H]2[C@](C)(CO)[C@H](O)CC[C@@]2(C)[C@@H]1C/C=C1/C(=O)OC[C@@H]1O`, the Potency is 11.7 µM (active). For the compound `CC(NC(=O)c1ccccc1N)C(=O)O` (stereo not given), the activation was -20.6%.

For `CC(C)C(C#N)O[C@@H]1O[C@H](CO[C@@H]2OC[C@](O)(CO)[C@H]2O)[C@@H](O)[C@H](O)[C@H]1O` (stereo not given in full), the activation was 6.87%. With `CC1(C)C2CC(OC3OC(COC4OCC(O)(CO)C4O)C(O)C(O)C3O)C1(C)CC2O` (stereo not given), the activation was 1.79%.

`C=C1CCC2C(C)(C(=O)O)CCCC2(C)C1CCC1=CCOC1=O` (stereo not given): the activation was 31.2%.

Regarding `CC(C)(C)c1ccc(C(=O)Nc2cn3cc(-n4ccnc4)ccc3n2)cc1`, the activation was 1.79%. On the same count and under the same terms, the same measure for `OCC1OC(Oc2cc(O)cc(/C=C/c3ccc(O)cc3)c2)C(O)C(O)C1O` (stereo not given): -15.3%; for `Cc1cc(Nc2nc(NC(C)c3ncc(F)cn3)ncc2Cl)n[nH]1` (stereo not given): 8.04%; for `C[C@@H]1O[C@@H](O[C@@H]2[C@@H](O)[C@H](O[C@H]3[C@H](O[C@H]4CC[C@@]5(C)C(CC[C@]6(C)C5CC=C5[C@@H]7CC(C)(C)CC[C@]7(C(=O)O[C@@H]7O[C@H](CO)[C@@H](O)[C@H](O)[C@H]7O[C@@H]7O[C@@H](C)[C@H](O[C@@H]8O[C@@H](C)[C@H](O)[C@@H](O)[C@H]8O)[C@@H](O)[C@H]7O)CC[C@]56C)[C@@]4(C)CO)O[C@H](C(=O)O)[C@@H](O)[C@@H]3O)O[C@H](CO)[C@H]2O)[C@H](O)[C@H](O)[C@H]1O` (stereo not given in full): -9.16%. Take `CCN1C(=O)c2ccccc2C1Nc1ccc(OCCN2CCCCC2)cc1` (stereo not given): the activation was -18.4%. For `CC(C)=CCC/C(C)=C/CO[C@@H]1O[C@H](CO)[C@@H](OC(=O)/C=C/c2ccc(O)cc2)[C@H](O[C@@H]2O[C@@H](C)[C@H](O)[C@@H](O)[C@H]2O)[C@H]1O`, the activation is 19.6%. As to `C[C@@H]1O[C@@H](O[C@H]2[C@H](O)[C@@H](O[C@@H]3O[C@H](CO)[C@@H](O)[C@H](O[C@@H]4O[C@H](CO)[C@@H](O)[C@H](O)[C@H]4O)[C@H]3O)[C@H](O[C@H]3CC[C@@]4(C)C(=CC[C@@H]5C4CC[C@@]4(C)C5C[C@@H]5OC6(CC[C@@](C)(CO[C@@H]7O[C@H](CO)[C@@H](O)[C@H](O)[C@H]7O)O6)[C@@H](C)[C@@H]54)C3)O[C@@H]2CO)[C@H](O)[C@H](O)[C@H]1O` (stereo not given in full), the activation is -25.2%. As to `C=C1[C@H](OC(C)=O)[C@H]2[C@@H](OC(C)=O)[C@](C)(OC(C)=O)C[C@]2(OC(C)=O)C(=O)[C@H](C)/C=C/C(C)(C)C(=O)[C@H](OC(=O)C(C)C)[C@H]1OC(C)=O`, the activation is 2.29%. As for `C=C1CC[C@@H](O)[C@]2(C)C[C@H]3OC(=O)C(=C)[C@H]3CC12` (stereo not given in full), the Potency was 21.3 µM (active).

Take `C/C1=C\C[C@H](O[C@@H]2O[C@H](CO)[C@@H](O)[C@H](O)[C@H]2O)/C(C)=C/[C@H]2OC(=O)[C@H](C)[C@@H]2CC1`: the activation is -8.04%. Take `C/C=C(/C)C(=O)O[C@H]1C[C@]2(C)O[C@@H]2[C@@H](OC(C)=O)[C@@]2(C)CC[C@@](O)(C(C)C)[C@H]12`: the activation is -19.1%. Same read-out and setting: the same measure for `CC(=O)/C=C/C1(O)C(C)CC(O[C@@H]2O[C@H](CO)[C@@H](O)[C@H](O)[C@H]2O)CC1(C)C` (stereo not given in full): 2.68%. Take `CCN1C(C)(C)CC(Oc2ccc(C(=O)Nc3ccc(NC(=O)Nc4cc(C(C)(C)C)on4)cc3)nc2)CC1(C)C`: the Potency was 21.3 µM (active). In the case of `OC[C@H]1O[C@@H](Oc2cc(O)c3c(c2)O[C@@H](c2ccc(O)cc2)[C@H](O)C3)[C@H](O)[C@@H](O)[C@@H]1O`, the activation was 4.46%. The same measure, in the same setting: with `Cn1c(=O)c(F)c(Nc2ccc(I)cc2F)c2c(=O)n(CC(O)CO)cnc21` (stereo not given) the figure was 14.3%. For the compound `O=C(O)CCc1cc2ccoc2cc1O[C@@H]1O[C@H](CO)[C@@H](O)[C@H](O)[C@H]1O`, the activation is 6.11%.
